Test results published in PMC11024108.

How the values were obtained:
[1] = target: ATPase family AAA domain-containing protein 3A (UniProt Q9NVI7); test: cross-link between two proteins; affinity purification or IP with mass spectrometry; cross-linking mass spectrometry
[2] = target: Cytochrome c oxidase assembly factor 4 homolog, mitochondrial (UniProt Q9NYJ1); test: as above
[3] = target: MICOS complex subunit MIC19 (UniProt Q9NX63); test: as above
[4] = target: MICOS complex subunit MIC25 (UniProt Q9BRQ6); test: as above
[5] = target: Serine/threonine-protein phosphatase PGAM5, mitochondrial (UniProt Q96HS1); test: as above
[6] = target: TIM double twin CX3C motif protein (UniProt Q96C01); test: as above
14-3-3 protein epsilon = 14-3-3 protein epsilon (UniProt P62258); test: cross-link between two proteins; cross-linking mass spectrometry
14-3-3 protein gamma = 14-3-3 protein gamma (UniProt P61981); test: as above
[7] = target: MICOS complex subunit MIC60 (UniProt Q16891); test: as above
[8] = target: Cytochrome c oxidase assembly factor 7 (UniProt Q96BR5); test: cross-link between two proteins; affinity purification or IP with mass spectrometry; cross-linking mass spectrometry
[9] = target: Electron transfer flavoprotein subunit beta (UniProt P38117); test: co-fractionation; co-fractionation; cross-linking mass spectrometry
Calnexin = Calnexin (UniProt P27824); test: cross-link between two proteins; affinity purification or IP with mass spectrometry; cross-linking mass spectrometry
[10] = target: ATP synthase F(0) complex subunit e, mitochondrial (UniProt P56385); test: cross-link between two proteins; cross-linking mass spectrometry
[11] = target: Trifunctional enzyme subunit alpha, mitochondrial (UniProt P40939); test: as above
[12] = target: ATP synthase peripheral stalk subunit b, mitochondrial (UniProt P24539); test: co-fractionation; co-fractionation; cross-linking mass spectrometry
[13] = target: Cytochrome c oxidase subunit 4 isoform 1, mitochondrial (UniProt P13073); test: cross-link between two proteins; affinity purification or IP with mass spectrometry; cross-linking mass spectrometry
[14] = target: Cytochrome b-c1 complex subunit 1, mitochondrial (UniProt P31930); test: co-fractionation; co-fractionation; cross-linking mass spectrometry
[15] = target: Endoplasmic reticulum membrane protein complex subunit 7 (UniProt Q9NPA0); test: cross-link between two proteins; affinity purification or IP with mass spectrometry; cross-linking mass spectrometry
[16] = target: Thioredoxin-related transmembrane protein 1 (UniProt Q9H3N1); test: as above
[17] = target: Large ribosomal subunit protein bL12m (UniProt P52815); test: as above
[18] = target: Cytochrome b-c1 complex subunit 2, mitochondrial (UniProt P22695); test: co-fractionation; co-fractionation; cross-linking mass spectrometry
[19] = target: Endoplasmic reticulum resident protein 29 (UniProt P30040); test: cross-link between two proteins; affinity purification or IP with mass spectrometry; cross-linking mass spectrometry
[20] = target: Leucine-rich repeat-containing protein 59 (UniProt Q96AG4); test: as above
[21] = target: Transmembrane emp24 domain-containing protein 9 (UniProt Q9BVK6); test: as above
[22] = target: Propionyl-CoA carboxylase beta chain, mitochondrial (UniProt P05166); test: co-fractionation; co-fractionation; cross-linking mass spectrometry
[23] = target: Mitochondrial import inner membrane translocase subunit Tim29 (UniProt Q9BSF4); test: cross-link between two proteins; affinity purification or IP with mass spectrometry; cross-linking mass spectrometry
[24] = target: 10 kDa heat shock protein, mitochondrial (UniProt P61604); test: cross-link between two proteins; cross-linking mass spectrometry
[25] = target: ATP synthase F(1) complex subunit epsilon, mitochondrial (UniProt P56381); test: as above
[26] = target: ATPase inhibitor, mitochondrial (UniProt Q9UII2); test: as above
Frataxin, mitochondrial = Frataxin, mitochondrial (UniProt Q16595); test: as above
[27] = target: Malate dehydrogenase, mitochondrial (UniProt P40926); test: as above
[28] = target: Trifunctional enzyme subunit beta, mitochondrial (UniProt P55084); test: as above
[29] = target: ATP synthase F(1) complex subunit alpha, mitochondrial (UniProt P25705); test: as above
[30] = target: Complement component 1 Q subcomponent-binding protein, mitochondrial (UniProt Q07021); test: as above
[31] = target: ATP synthase peripheral stalk subunit OSCP, mitochondrial (UniProt P48047); test: as above
[32] = target: NAD kinase 2, mitochondrial (UniProt Q4G0N4); test: co-fractionation; co-fractionation; cross-linking mass spectrometry
[33] = target: Dolichyl-diphosphooligosaccharide--protein glycosyltransferase subunit STT3B (UniProt Q8TCJ2); test: cross-linking mass spectrometry
[34] = target: Dolichyl-diphosphooligosaccharide--protein glycosyltransferase subunit 2 (UniProt P04844); test: co-fractionation; co-fractionation; cross-linking mass spectrometry
14-3-3 protein eta = 14-3-3 protein eta (UniProt P68510); test: cross-link between two proteins; cross-linking mass spectrometry
14-3-3 protein theta = 14-3-3 protein theta (UniProt P68254); test: as above
[35] = target: AP-1 complex subunit beta-1 (UniProt Q10567); test: cross-link between two proteins; co-fractionation; cross-linking mass spectrometry
[36] = target: AP-2 complex subunit beta (UniProt P63010); test: as above
[37] = target: Ras-related protein Rab-11B (UniProt Q15907); test: as above
[38] = target: Cytochrome c oxidase subunit 6C (UniProt P09669); test: cross-link between two proteins; cross-linking mass spectrometry
[39] = target: Solute carrier family 25 member 3 (UniProt Q00325); test: co-fractionation; co-fractionation; cross-linking mass spectrometry
[40] = target: Large ribosomal subunit protein bL12m (UniProt P52815); test: cross-linking mass spectrometry
[41] = target: 3-hydroxyacyl-CoA dehydrogenase type-2 (UniProt Q99714); test: cross-link between two proteins; cross-linking mass spectrometry
[42] = target: Methylcrotonoyl-CoA carboxylase beta chain, mitochondrial (UniProt Q9HCC0); test: as above
[43] = target: Mitochondrial 10-formyltetrahydrofolate dehydrogenase (UniProt Q3SY69); test: as above
[44] = target: Polyribonucleotide nucleotidyltransferase 1, mitochondrial (UniProt Q8TCS8); test: as above
[45] = target: Pyrroline-5-carboxylate reductase 2 (UniProt Q96C36); test: as above
[46] = target: Spectrin alpha chain, non-erythrocytic 1 (UniProt Q13813); test: as above
[47] = target: AP-1 complex subunit mu-1 (UniProt Q9BXS5); test: co-fractionation; cross-linking mass spectrometry
[48] = target: Aldehyde dehydrogenase, mitochondrial (UniProt P05091); test: cross-link between two proteins; cross-linking mass spectrometry
[49] = target: NADH-ubiquinone oxidoreductase 75 kDa subunit, mitochondrial (UniProt P28331); test: as above
[50] = target: BLOC-1-related complex subunit 7 (UniProt Q96B45); test: cross-link between two proteins; co-fractionation; cross-linking mass spectrometry
[51] = target: Ras-related protein Rab-1B (UniProt Q9H0U4); test: as above
[52] = target: Cytochrome b-c1 complex subunit 7 (UniProt P14927); test: cross-link between two proteins; cross-linking mass spectrometry
[53] = target: Cytochrome b-c1 complex subunit Rieske, mitochondrial (UniProt P47985); test: co-fractionation; co-fractionation; cross-linking mass spectrometry
[54] = target: Pyruvate dehydrogenase E1 component subunit beta, mitochondrial (UniProt P11177); test: cross-link between two proteins; co-fractionation; cross-linking mass spectrometry
Syntaxin-8 = Syntaxin-8 (UniProt Q9UNK0); test: cross-link between two proteins; affinity purification or IP with mass spectrometry; cross-linking mass spectrometry
[55] = target: Myeloid-derived growth factor (UniProt Q969H8); test: cross-linking mass spectrometry
[56] = target: Peptidyl-prolyl cis-trans isomerase B (UniProt P23284); test: cross-link between two proteins; cross-linking mass spectrometry
[57] = target: Neutral alpha-glucosidase AB (UniProt Q14697); test: cross-link between two proteins; co-fractionation; cross-linking mass spectrometry

10 kDa heat shock protein, mitochondrial, sequence (P61604 whole entry): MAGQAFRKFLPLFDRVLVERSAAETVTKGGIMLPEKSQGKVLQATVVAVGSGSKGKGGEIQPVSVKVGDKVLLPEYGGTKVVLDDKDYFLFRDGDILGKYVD
Calnexin, sequence (P27824 whole entry): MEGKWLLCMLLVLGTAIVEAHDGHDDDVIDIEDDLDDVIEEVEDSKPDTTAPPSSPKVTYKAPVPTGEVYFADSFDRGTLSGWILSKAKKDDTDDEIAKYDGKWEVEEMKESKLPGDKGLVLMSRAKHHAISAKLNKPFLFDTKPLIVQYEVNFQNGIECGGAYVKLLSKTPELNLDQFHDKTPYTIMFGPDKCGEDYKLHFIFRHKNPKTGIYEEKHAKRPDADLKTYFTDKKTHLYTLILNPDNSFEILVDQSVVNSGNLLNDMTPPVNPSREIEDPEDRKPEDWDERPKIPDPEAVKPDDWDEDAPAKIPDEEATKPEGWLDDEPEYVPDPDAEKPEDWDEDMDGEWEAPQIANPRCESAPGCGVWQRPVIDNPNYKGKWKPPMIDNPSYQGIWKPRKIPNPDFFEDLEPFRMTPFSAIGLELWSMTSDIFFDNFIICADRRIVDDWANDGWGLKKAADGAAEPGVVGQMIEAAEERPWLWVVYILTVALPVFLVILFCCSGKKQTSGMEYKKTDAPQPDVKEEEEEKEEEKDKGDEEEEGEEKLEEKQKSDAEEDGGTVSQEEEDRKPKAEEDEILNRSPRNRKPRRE
Trifunctional enzyme subunit alpha, mitochondrial, sequence (P40939 whole entry): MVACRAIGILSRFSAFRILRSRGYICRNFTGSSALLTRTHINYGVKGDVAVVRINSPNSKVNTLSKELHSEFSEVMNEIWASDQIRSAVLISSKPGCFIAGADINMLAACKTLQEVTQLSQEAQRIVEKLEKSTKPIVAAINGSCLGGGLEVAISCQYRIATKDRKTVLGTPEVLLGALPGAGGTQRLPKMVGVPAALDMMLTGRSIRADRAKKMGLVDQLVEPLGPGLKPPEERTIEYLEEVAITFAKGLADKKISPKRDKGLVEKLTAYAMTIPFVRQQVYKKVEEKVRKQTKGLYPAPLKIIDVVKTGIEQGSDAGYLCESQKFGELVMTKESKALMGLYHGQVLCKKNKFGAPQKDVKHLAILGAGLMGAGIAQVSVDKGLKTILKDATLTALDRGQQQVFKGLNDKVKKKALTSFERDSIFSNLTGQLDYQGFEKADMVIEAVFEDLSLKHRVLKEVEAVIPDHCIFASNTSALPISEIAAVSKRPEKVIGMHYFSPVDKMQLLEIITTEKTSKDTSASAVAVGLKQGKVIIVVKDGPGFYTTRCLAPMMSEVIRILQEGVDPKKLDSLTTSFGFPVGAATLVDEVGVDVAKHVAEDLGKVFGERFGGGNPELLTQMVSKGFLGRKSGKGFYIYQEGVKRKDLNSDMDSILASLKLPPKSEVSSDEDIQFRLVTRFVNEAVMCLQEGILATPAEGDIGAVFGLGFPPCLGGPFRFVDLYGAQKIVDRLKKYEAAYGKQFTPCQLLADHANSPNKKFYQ
Cytochrome c, P99999, sequence (P99999 whole entry): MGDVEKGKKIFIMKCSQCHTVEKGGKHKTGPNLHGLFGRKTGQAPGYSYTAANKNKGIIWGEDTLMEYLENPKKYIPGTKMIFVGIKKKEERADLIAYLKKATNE
Thioredoxin-related transmembrane protein 1, sequence (Q9H3N1 whole entry): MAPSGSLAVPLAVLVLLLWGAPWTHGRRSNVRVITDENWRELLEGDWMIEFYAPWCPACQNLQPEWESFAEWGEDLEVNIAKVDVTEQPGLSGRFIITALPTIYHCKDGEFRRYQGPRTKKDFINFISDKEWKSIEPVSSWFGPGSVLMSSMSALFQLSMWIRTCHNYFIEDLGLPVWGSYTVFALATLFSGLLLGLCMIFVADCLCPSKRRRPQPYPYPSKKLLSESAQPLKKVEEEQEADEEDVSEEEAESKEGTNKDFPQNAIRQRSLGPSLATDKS
Complement component 1 Q subcomponent-binding protein, mitochondrial, sequence (Q07021 whole entry): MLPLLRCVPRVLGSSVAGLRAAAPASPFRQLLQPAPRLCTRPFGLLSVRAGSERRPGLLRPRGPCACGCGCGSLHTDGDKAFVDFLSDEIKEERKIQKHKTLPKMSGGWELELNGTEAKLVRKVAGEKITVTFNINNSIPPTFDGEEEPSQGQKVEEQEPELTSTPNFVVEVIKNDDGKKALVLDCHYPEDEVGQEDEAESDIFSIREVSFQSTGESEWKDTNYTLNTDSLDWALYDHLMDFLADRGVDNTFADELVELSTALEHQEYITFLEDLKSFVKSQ
ATP synthase peripheral stalk subunit OSCP, mitochondrial, sequence (P48047 whole entry): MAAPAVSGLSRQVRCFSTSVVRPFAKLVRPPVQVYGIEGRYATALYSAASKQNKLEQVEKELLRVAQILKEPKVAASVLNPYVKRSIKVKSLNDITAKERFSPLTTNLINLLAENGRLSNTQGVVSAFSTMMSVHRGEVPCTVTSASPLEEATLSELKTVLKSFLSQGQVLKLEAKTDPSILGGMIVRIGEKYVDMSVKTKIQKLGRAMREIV
Ras-related protein Rab-1B, sequence (Q9H0U4 whole entry): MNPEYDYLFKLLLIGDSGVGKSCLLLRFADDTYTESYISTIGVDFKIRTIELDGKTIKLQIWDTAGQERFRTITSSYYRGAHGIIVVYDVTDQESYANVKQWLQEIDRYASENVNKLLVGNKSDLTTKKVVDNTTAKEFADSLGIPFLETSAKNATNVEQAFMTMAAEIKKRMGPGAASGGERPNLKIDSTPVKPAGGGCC
MICOS complex subunit MIC25, sequence (Q9BRQ6 whole entry, one chain of several): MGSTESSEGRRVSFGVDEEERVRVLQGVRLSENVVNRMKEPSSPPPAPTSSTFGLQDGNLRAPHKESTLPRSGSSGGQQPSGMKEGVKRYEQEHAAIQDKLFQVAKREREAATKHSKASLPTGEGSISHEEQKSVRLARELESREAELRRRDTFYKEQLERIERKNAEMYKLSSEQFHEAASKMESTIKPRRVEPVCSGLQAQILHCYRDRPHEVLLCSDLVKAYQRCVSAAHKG
Peptidyl-prolyl cis-trans isomerase B, sequence (P23284 whole entry): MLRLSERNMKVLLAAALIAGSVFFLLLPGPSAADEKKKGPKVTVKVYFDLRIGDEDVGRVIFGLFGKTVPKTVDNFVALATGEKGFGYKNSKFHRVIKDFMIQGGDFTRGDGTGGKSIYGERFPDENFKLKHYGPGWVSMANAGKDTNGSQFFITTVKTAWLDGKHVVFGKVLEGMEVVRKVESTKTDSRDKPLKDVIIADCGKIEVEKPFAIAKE
Propionyl-CoA carboxylase beta chain, mitochondrial, sequence (P05166 whole entry): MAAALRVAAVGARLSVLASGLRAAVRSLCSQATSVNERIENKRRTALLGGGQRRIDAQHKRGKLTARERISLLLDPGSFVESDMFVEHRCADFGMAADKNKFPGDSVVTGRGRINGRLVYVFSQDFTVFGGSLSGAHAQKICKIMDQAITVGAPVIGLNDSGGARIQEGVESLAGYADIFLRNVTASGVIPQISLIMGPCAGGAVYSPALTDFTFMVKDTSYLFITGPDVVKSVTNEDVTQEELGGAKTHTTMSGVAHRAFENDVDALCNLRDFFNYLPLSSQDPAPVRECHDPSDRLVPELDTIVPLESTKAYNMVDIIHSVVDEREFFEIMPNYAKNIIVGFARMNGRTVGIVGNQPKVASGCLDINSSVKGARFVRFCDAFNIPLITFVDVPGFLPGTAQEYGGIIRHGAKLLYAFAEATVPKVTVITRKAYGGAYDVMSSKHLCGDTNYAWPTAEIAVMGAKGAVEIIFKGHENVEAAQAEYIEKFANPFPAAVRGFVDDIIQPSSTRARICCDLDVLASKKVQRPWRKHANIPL
Mitochondrial import inner membrane translocase subunit TIM50, Q3ZCQ8, sequence (Q3ZCQ8 whole entry): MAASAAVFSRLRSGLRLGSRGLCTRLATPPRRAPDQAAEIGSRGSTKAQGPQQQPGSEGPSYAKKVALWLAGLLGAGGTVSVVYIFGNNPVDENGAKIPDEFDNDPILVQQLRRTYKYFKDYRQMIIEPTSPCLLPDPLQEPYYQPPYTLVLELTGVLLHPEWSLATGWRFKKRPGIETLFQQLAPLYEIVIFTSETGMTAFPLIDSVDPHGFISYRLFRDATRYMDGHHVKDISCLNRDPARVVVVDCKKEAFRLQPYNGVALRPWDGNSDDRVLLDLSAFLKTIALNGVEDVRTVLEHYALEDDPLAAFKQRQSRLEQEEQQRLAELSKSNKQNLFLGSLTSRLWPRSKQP
Ras-related protein Rab-11B, sequence (Q15907 whole entry): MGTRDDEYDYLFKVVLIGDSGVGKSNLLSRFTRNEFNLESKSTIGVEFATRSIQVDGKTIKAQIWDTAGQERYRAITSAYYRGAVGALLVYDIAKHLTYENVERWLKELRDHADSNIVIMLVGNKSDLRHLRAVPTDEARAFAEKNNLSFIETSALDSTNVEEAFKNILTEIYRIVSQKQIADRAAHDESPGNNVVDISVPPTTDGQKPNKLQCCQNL
14-3-3 protein eta, sequence (P68510 whole entry): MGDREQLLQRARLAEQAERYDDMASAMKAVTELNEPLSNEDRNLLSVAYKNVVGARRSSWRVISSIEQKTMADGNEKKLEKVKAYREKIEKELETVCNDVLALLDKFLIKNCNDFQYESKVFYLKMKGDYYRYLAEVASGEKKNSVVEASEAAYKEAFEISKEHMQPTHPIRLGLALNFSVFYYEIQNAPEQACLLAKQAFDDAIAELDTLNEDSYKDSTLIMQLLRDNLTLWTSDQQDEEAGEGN
Transmembrane emp24 domain-containing protein 9, sequence (Q9BVK6 whole entry, the tested form may be a part): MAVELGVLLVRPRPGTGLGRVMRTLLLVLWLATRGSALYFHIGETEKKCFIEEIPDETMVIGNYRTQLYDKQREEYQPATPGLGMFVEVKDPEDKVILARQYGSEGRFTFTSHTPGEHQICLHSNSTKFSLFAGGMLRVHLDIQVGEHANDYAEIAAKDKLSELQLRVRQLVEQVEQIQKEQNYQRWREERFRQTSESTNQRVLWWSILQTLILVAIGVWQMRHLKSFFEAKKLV
BLOC-1-related complex subunit 7, sequence (Q96B45 whole entry, one chain of several): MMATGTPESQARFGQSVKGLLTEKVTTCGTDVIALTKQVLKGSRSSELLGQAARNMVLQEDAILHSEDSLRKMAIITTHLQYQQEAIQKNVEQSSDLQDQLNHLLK
ATPase inhibitor, mitochondrial, sequence (Q9UII2 whole entry): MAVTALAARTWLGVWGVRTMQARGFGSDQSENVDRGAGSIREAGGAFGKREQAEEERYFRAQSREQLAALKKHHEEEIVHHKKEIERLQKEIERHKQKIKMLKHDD

Substance: Cytochrome c oxidase assembly factor 7, Q96BR5
- listed as a hit [1]: yes
- listed as a hit [2]: yes
- listed as a hit [3]: yes
- listed as a hit [4]: yes
- listed as a hit [5]: yes
- listed as a hit [6]: yes

Substance: 14-3-3 protein theta, P27348
- listed as a hit (14-3-3 protein epsilon): yes
- listed as a hit (14-3-3 protein gamma): yes

Substance: Cytochrome c, P99999
- listed as a hit [7]: yes
- listed as a hit [8]: yes

Substance: Electron transfer flavoprotein subunit alpha, mitochondrial, P13804
- listed as a hit [9]: yes

Substance: Dolichol-phosphate mannosyltransferase subunit 1, O60762
- listed as a hit (Calnexin): yes

Substance: ATP synthase F(0) complex subunit g, mitochondrial, O75964
- listed as a hit [10]: yes
- listed as a hit [11]: yes
- listed as a hit [12]: yes
- listed as a hit [13]: yes

Substance: Cytochrome b-c1 complex subunit 2, mitochondrial, P22695
- listed as a hit [14]: yes

Substance: Dolichyl-diphosphooligosaccharide--protein glycosyltransferase subunit 2, P04844
- listed as a hit (Calnexin): yes

Substance: ER membrane protein complex subunit 1, Q8N766
- listed as a hit [15]: yes
- listed as a hit [16]: yes

Substance: Heterogeneous nuclear ribonucleoproteins C1/C2, P07910
- listed as a hit [17]: yes

Substance: Cytochrome c1, heme protein, mitochondrial, P08574
- listed as a hit [18]: yes

Substance: Calnexin, P27824
- listed as a hit [19]: yes
- listed as a hit [20]: yes
- listed as a hit [16]: yes
- listed as a hit [21]: yes

Substance: Propionyl-CoA carboxylase alpha chain, mitochondrial, P05165
- listed as a hit [22]: yes

Substance: Cytochrome c oxidase assembly factor 6 homolog, Q5JTJ3
- listed as a hit [8]: yes

Substance: Mitochondrial import inner membrane translocase subunit Tim10, P62072
- listed as a hit [23]: yes

Substance: ATP synthase F(1) complex subunit alpha, mitochondrial, P25705
- listed as a hit [24]: yes
- listed as a hit [25]: yes
- listed as a hit [26]: yes
- listed as a hit (Frataxin, mitochondrial): yes
- listed as a hit [27]: yes
- listed as a hit [11]: yes
- listed as a hit [28]: yes

Substance: NADPH:adrenodoxin oxidoreductase, mitochondrial, P22570
- listed as a hit [24]: yes
- listed as a hit [29]: yes
- listed as a hit [30]: yes
- listed as a hit [27]: yes

Substance: Citrate synthase, mitochondrial, O75390
- listed as a hit [31]: yes
- listed as a hit [27]: yes
- listed as a hit [32]: yes

Substance: Dolichyl-diphosphooligosaccharide--protein glycosyltransferase subunit 1, P04843
- listed as a hit [33]: yes
- listed as a hit [34]: yes
- listed as a hit (Calnexin): yes

Substance: 14-3-3 protein zeta/delta, P63101
- listed as a hit (14-3-3 protein eta): yes
- listed as a hit (14-3-3 protein theta): yes

Substance: AP-2 complex subunit alpha-1, O95782
- listed as a hit [35]: yes
- listed as a hit [36]: yes

Substance: Ras-related protein Rab-11A, P62491
- listed as a hit [37]: yes

Substance: Dynamin-like GTPase OPA1, mitochondrial, O60313
- listed as a hit [8]: yes

Substance: Cytochrome c oxidase copper chaperone, Q14061
- listed as a hit [8]: yes

Substance: ADP/ATP translocase 2, P05141
- listed as a hit [38]: yes
- listed as a hit [27]: yes
- listed as a hit [11]: yes
- listed as a hit [39]: yes

Substance: Stress-70 protein, mitochondrial, P38646
- listed as a hit [40]: yes
- listed as a hit [24]: yes
- listed as a hit [41]: yes
- listed as a hit [30]: yes
- listed as a hit [27]: yes
- listed as a hit [42]: yes
- listed as a hit [43]: yes
- listed as a hit [44]: yes
- listed as a hit [45]: yes
- listed as a hit [46]: yes

Substance: AP-1 complex subunit beta-1, Q10567
- listed as a hit [47]: yes

Substance: Aspartate aminotransferase, mitochondrial, P00505
- listed as a hit [24]: yes
- listed as a hit [48]: yes
- listed as a hit [27]: yes
- listed as a hit [49]: yes

Substance: Mitochondrial import inner membrane translocase subunit TIM50, Q3ZCQ8
- listed as a hit [8]: yes

Substance: Biogenesis of lysosome-related organelles complex 1 subunit 1, P78537
- listed as a hit [50]: yes

Substance: Ras-related protein Rab-1A, P62820
- listed as a hit [51]: yes

Substance: Myristoylated alanine-rich C-kinase substrate, P29966
- listed as a hit [8]: yes

Substance: Cytochrome b-c1 complex subunit 8, O14949
- listed as a hit [52]: yes
- listed as a hit [53]: yes

Substance: Pyruvate dehydrogenase E1 component subunit alpha, somatic form, mitochondrial, P08559
- listed as a hit [27]: yes
- listed as a hit [54]: yes

Substance: Flotillin-1, O75955
- listed as a hit (Syntaxin-8): yes

Substance: Glucosidase 2 subunit beta, P14314
- listed as a hit [55]: yes
- listed as a hit [56]: yes
- listed as a hit [57]: yes

Substance: Tetratricopeptide repeat protein 19, mitochondrial, Q6DKK2
- listed as a hit [8]: yes
